Compounds without any hit were thinned out: in the full panel of roughly 83,000, 20% have a hit.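 In brief: 96-well plates, 48 h treatment, single concentration, percent growth endpoint.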 Values without a mark were called inactive. Activity calls are given as the source filed them. The calls were made as follows: active = growth percent below 10; inactive = the rest.

This experiment has as its system HL-60(TB) leukemia. The experiment in a line: NCI-60 one-dose screen, 48 h (100 = growth as untreated, 0 = no growth, -100 = all killed). The conditions noted are these: 10 µM unless noted.
Turning to `O=C1/C(=C/c2ccccn2)SC(=S)N1N1CCOCC1`, the growth was 97.2%.
`CCCc1cc2c(cc1CN(Cc1cc3c(cc1CCC)OCO3)C(=N)OCC)OCO2`: the growth was 105%.
As for `Cc1ccc2nc(-c3ccc(N=Cc4ccccc4O)cc3)sc2c1`, the growth is 77.7%.
Regarding `CC/C=C\C/C=C\C[C@H](O)C/C=C1/C(=O)C=C[C@@H]1C/C=C\CCCC(=O)OC`, the growth is -19.5% (active).
For the molecule `CCCCOc1ccc(C(C)(C)c2ccc(OCCCC)cc2)cc1`, the growth was 92.5%.
The figure for `c1ccc2cc(C[n+]3ccn(CCCCCCCCCCn4cc[n+](Cc5ccc6ccccc6c5)c4)c3)ccc2c1` is -67.8% (active); for `CC(C)C[C@H](C(=O)O)N(C)C(=O)[C@@H]1CCCN1C(=O)[C@H](C)OC(=O)[C@H](CCC(N)=O)NC(=O)[C@@H]1CCC(=O)N1` it is 85.8%.
The figure for `CC1(C)CC[C@]2(CO)CC[C@]3(C)C(=CC[C@@H]4[C@@]5(C)CC[C@H](NCO)C(C)(C)[C@@H]5CC[C@]43C)[C@@H]2C1` is -60.5% (active); for `O=C(NNc1cnccn1)c1nc2cc(F)ccc2n2cccc12` it is 2.46% (active).
For `O=C(NC1CCCCCC1)c1ccc2c(=O)n3c(nc2c1)CCCCC3`, the growth is 144%.
`Cc1nc2sccn2c1-c1csc(Nc2cccc(Cl)c2C)n1`: the growth is 36.4%.
Turning to `COc1ccc(-c2nc(-c3nc4cc(C)c(C)cc4[nH]3)cc3c2[nH]c2ccccc23)cc1`, the growth is -31.9% (active).
As for `CCCCCCCCCCCCCCCCCCOc1ccccc1CC(=O)OCC[N+]1(C)CCCCC1`, the growth was -5.08% (active).

For the origin of these results see PubChem BioAssay (NCI).
